HT1080NT lethal: qHTS for induction of synthetic lethality in tumor cells producing 2HG: qHTS for the HT-1080-NT fibrosarcoma cell line. HT-1080-NT fibrosarcoma viability, CellTiter-Glo ATP luminescence, 48 h. Potency, µM (highest dose often 46.1 µM), without a hit: at the highest dose activity, negative = less viability, hits mostly cytotoxic. hit rate 1.6% among 360,000;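 further: NT is the 2HG producing partner of a matched IDH1 knockdown line; potency means the concentration at half of the fitted maximal effect; 0% = DMSO-treated cells and -100% = media-only wells without cells; nearly all actives have a fitted effect of over 55% in size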
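HT-1080-NT fibrosarcoma cells (2HG-overproducing), 750 cells/well in RPMI with 5% FBS, dosed after 2 h and incubated 48 h at 37C. CellTiter-Glo luminescence normalized to DMSO and no-cell wells; concentration-response curves fitted and classed.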
HT1080 IDH1KD tx: qHTS for induction of synthetic lethality in tumor cells producing 2HG: qHTS for the HT-1080-IDH1KD cell line | Potency, µM (top dose mostly 46.1 µM), for the others: top-dose activity, negative = toxicity, hits mostly cytotoxic | hit rate 2% among 360,000 | HT-1080 IDH1 knockdown viability, ATP luminescence, 48 h;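 further: potency means the concentration at half of the fitted maximal effect; 0% = DMSO wells and -100% = cell-free medium wells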
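IDH1KD HT-1080 cells, 750/well, RPMI + 5% FBS; compound pinned after 2 h settling; 48 h, 37 °C; CellTiter-Glo luminescence; % activity normalised to DMSO and no-cell wells; curves fitted, classed by r2 and efficacy.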
DT40 TDP1 no CPT: qHTS for Inhibitors of human tyrosyl-DNA phosphodiesterase 1 (TDP1): qHTS in cells in absence of CPT; hit rate 15% among 420,000; AID 686978, 2013; Potency, µM (series often up to 46.2 µM), without a hit: at the top dose activity change, negative = growth inhibition, usual class: inhibitors; DT40 Tdp1-/- hTDP1 cells, no CPT, ATP luminescence, 48 h; further: potency means the concentration at half of the fitted maximal effect; nearly all actives have a fitted effect of over 55% in size
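Chicken DT40 Tdp1-/- cells stably complemented with human TDP1 were seeded at 400 cells/well with DMSO in place of 20 nM camptothecin. After compound pinning, cells grew at least 48 hr at 37 °C; viability read by CellTiter-Glo luminescence.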
IL-1B inflam inh: qHTS for Inhibitors of Inflammasome Signaling: IL-1-beta AlphaLISA Primary Screen. THP-1 LPS/ATP IL-1B secretion, AlphaLISA, 16 h; active compounds read low. activity change, % at 57.5 µM. hit rate 4.7% among 360,000. AID 743279, 2014; in the data active means activity change below about -50%; inconclusive means mostly about -30% to -49%
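Secreted IL-1B measured by AlphaLISA bead assay after 16 h compound exposure of THP-1 cells; compounds (final up to 57.5 uM) added 1 h before LPS (250 ng/mL) and ATP (1.25 mM) stimulation; lower signal means less secretion.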
DT40 TDP1 CPT: qHTS for Inhibitors of human tyrosyl-DNA phosphodiesterase 1 (TDP1): qHTS in cells in presence of CPT; chicken DT40 Tdp1-/-;hTDP1 cells + 20 nM CPT, ATP luminescence, 48 h; Potency, µM (titrated, usually from 46.2 µM), for inactives: top-dose activity change, negative = growth inhibition, hits mostly inhibitors; hit rate 12% among 420,000; AID 686979, 2013; further: potency means the concentration at half of the fitted maximal effect; nearly all actives have a fitted effect of over 55% in size
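Chicken DT40 Tdp1-/- cells stably complemented with human TDP1 were seeded at 400 cells/well in medium containing 20 nM camptothecin, exposed to pin-transferred compounds, and grown at 37 °C for at least 48 hr. Viability was read as ATP luminescence.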
* = called active by the depositor. Sampled rows, rich in hits. Any-hit rate of the full collection: about 19%. Unless noted, the call rests on the fitted dose curve; in most records, active means well fitted curve in the direction sought with a large enough effect; inconclusive means small, poorly fitted or top-dose-only effect, or another doubt; inactive means no such curve, though single readings can be large; an effect the other way counts as inactive or inconclusive. Unless noted, on the % scale 0 is the no-effect control and ±100 the full control effect.

For CCOC(=O)c1c(NC(C)=O)sc2c1CCC(C=NCCCN(CC)CC)=C2Sc1ccccc1 the results were HT1080NT lethal inconclusive, HT1080 IDH1KD tx inconclusive, DT40 TDP1 no CPT 13µM*, IL-1B inflam inh -97* and DT40 TDP1 CPT 15µM*.
For O=C(/C=C/c1ccccc1)c1ccc2ccccc2c1 the results were HT1080NT lethal 23µM*, HT1080 IDH1KD tx inconclusive, DT40 TDP1 no CPT 16µM*, IL-1B inflam inh inconclusive and DT40 TDP1 CPT inconclusive.
COc1ccc(CN(CCC(c2ccco2)C(C)C)C(C)=O)cc1OC (stereo not drawn) was read as HT1080NT lethal -1%, HT1080 IDH1KD tx -9%, DT40 TDP1 no CPT inconclusive, IL-1B inflam inh -13 and DT40 TDP1 CPT inconclusive.
For CN1CCN(C(=O)c2cnn(-c3ccccc3)c2C2CCN(C(=O)OC(C)(C)C)CC2)CC1 the results were DT40 TDP1 no CPT -10% and DT40 TDP1 CPT -3%.
Screening CC[C@]12c3[nH]c4ccc(OC)cc4c3CCN1C(=O)C(CC(=O)NC/C=C(\C)CCC=C(C)C)C[C@@H]2C(=O)N1CCN(C(=O)C2CC2)CC1 (stereo partly drawn) returned HT1080NT lethal -2%, HT1080 IDH1KD tx -12%, DT40 TDP1 no CPT inconclusive, IL-1B inflam inh -62* and DT40 TDP1 CPT inconclusive.
CCOc1ccc(NC(=O)Cn2cc(C(C)=O)c3ccccc32)cc1 was read as HT1080NT lethal 11%, HT1080 IDH1KD tx -1%, DT40 TDP1 no CPT inconclusive, IL-1B inflam inh 41 and DT40 TDP1 CPT inconclusive.
`COc1ccccc1/C=C/C=N/n1c(-c2ccc(Cl)cc2)n[nH]c1=S` gave HT1080NT lethal 6%, HT1080 IDH1KD tx 5%, DT40 TDP1 no CPT 16µM*, IL-1B inflam inh 12 and DT40 TDP1 CPT inconclusive.
COc1cccc(-c2cnc3c(NC(C)=O)cc(-c4cc(OC)c(OC)c(OC)c4)cn23)c1 was read as HT1080NT lethal inconclusive, HT1080 IDH1KD tx inconclusive, DT40 TDP1 no CPT inconclusive, IL-1B inflam inh 0 and DT40 TDP1 CPT inconclusive.
Screening COc1ccc(C(=O)C[n+]2cc(Br)cc3ccccc32)cc1 returned DT40 TDP1 no CPT 22µM* and DT40 TDP1 CPT inconclusive.
O=C(CSc1cccc2cccnc12)N1CCCC1 was read as HT1080NT lethal 7.3µM*, HT1080 IDH1KD tx 1%, DT40 TDP1 no CPT 5.2µM*, IL-1B inflam inh -116* and DT40 TDP1 CPT 4.1µM*.
COc1ccccc1C(=O)Oc1c(Sc2ccccc2)c(C)nn1C(C)(C)C was read as DT40 TDP1 no CPT 15µM* and DT40 TDP1 CPT inconclusive.
Cc1ccc(COCC(CC(C)C)N2CCN(C(=O)c3cccc(C(F)(F)F)c3)CCC2=O)cc1 (stereo not drawn) was read as HT1080NT lethal -3%, HT1080 IDH1KD tx -10%, DT40 TDP1 no CPT inconclusive, IL-1B inflam inh -27 and DT40 TDP1 CPT inconclusive.
For CCOC(=O)c1nn(-c2ccc(C)cc2)c(=O)cc1OCC(=O)Nc1ccc(OC)cc1 the results were HT1080NT lethal -1%, HT1080 IDH1KD tx -10%, DT40 TDP1 no CPT -16%, IL-1B inflam inh 10 and DT40 TDP1 CPT -4%.
Screening O=S(=O)(CCSc1ccccn1)c1nc2ccccc2s1 returned HT1080NT lethal 20µM*, HT1080 IDH1KD tx 7.9µM*, DT40 TDP1 no CPT 5.2µM*, IL-1B inflam inh -106* and DT40 TDP1 CPT 2.3µM*.
For Cc1ccc(Nc2nnc(-c3ccc(C)c(S(=O)(=O)N4CCN(C)CC4)c3)c3ccccc23)cc1 the results were DT40 TDP1 no CPT 16µM* and DT40 TDP1 CPT 18µM*.
`CCn1c(SCC(=O)Nc2ccc(Cl)cc2)nc2nc3c(cc2c1=O)CCCC3` gave HT1080NT lethal 2%, HT1080 IDH1KD tx 6%, DT40 TDP1 no CPT inconclusive, IL-1B inflam inh -64* and DT40 TDP1 CPT inconclusive.
Screening COCCN1C(=O)c2ccccc2C1c1nnnn1-c1ccc2c(c1)OCCO2 (stereo not drawn) returned HT1080NT lethal 18%, HT1080 IDH1KD tx 2%, DT40 TDP1 no CPT 5%, IL-1B inflam inh 0 and DT40 TDP1 CPT -9%.
For CCOC(=O)c1c(NC(=O)CSc2nc3ccccc3c(=O)n2-c2ccc(F)cc2)sc(C(C)=O)c1C the results were HT1080NT lethal -2%, HT1080 IDH1KD tx -5%, DT40 TDP1 no CPT 13%, IL-1B inflam inh 4 and DT40 TDP1 CPT -7%.
`Cn1c(N2CCN(c3ccccn3)CC2)nc2c1c(=O)n(Cc1ccccc1Cl)c(=O)n2C` gave HT1080NT lethal -6%, HT1080 IDH1KD tx 11%, DT40 TDP1 no CPT inconclusive, IL-1B inflam inh 13 and DT40 TDP1 CPT inconclusive.
COc1ccc2c(CNCc3ccco3)c(C(=O)O)n(Cc3ccc(F)cc3Cl)c2c1 was read as DT40 TDP1 no CPT 2.6µM* and DT40 TDP1 CPT inconclusive.
Screening C/C(N)=C(/C#N)C(=O)CSc1nc2cc(Cl)ccc2s1 returned HT1080NT lethal 35µM*, HT1080 IDH1KD tx -16%, DT40 TDP1 no CPT -21%, IL-1B inflam inh 0 and DT40 TDP1 CPT inconclusive.
COc1ccc(NC(=O)C2(C)CCN2C(=O)c2ccccc2CCc2ccccc2)cc1OC (stereo not drawn) was read as HT1080NT lethal -15%, HT1080 IDH1KD tx -18%, DT40 TDP1 no CPT 9.2µM*, IL-1B inflam inh -1 and DT40 TDP1 CPT 15µM*.
Screening CCN1CCN(c2ccc(S(=O)(=O)N3CCCCC3)cc2NC(=O)/C=C/c2ccc(Cl)cc2)CC1 returned HT1080NT lethal -21%, HT1080 IDH1KD tx inconclusive, DT40 TDP1 no CPT inconclusive, IL-1B inflam inh -93* and DT40 TDP1 CPT inconclusive.
Screening COc1ccc(CNC[C@@H](CCCCN(C)Cc2ccc(OC)cc2)N2C[C@H](c3ccccc3)N(CCc3ccc(Cl)c(Cl)c3)C(=O)C2=O)cc1 returned HT1080NT lethal 18µM*, HT1080 IDH1KD tx 23µM*, DT40 TDP1 no CPT 4.1µM*, IL-1B inflam inh inconclusive and DT40 TDP1 CPT inconclusive.
`COc1ccc2c(c1)CC[C@@H]1[C@@H]2CC[C@]2(C)[C@@H](C(=O)O)C[C@@H]12` gave HT1080NT lethal 12%, HT1080 IDH1KD tx 16%, DT40 TDP1 no CPT -6%, IL-1B inflam inh 24 and DT40 TDP1 CPT -13%.
`Cc1cc(=O)n2[nH]c(C)c(-c3ccccc3)c2n1` gave HT1080NT lethal -2%, HT1080 IDH1KD tx 8%, DT40 TDP1 no CPT inconclusive, IL-1B inflam inh 16 and DT40 TDP1 CPT -23%.

High-throughput results (PubChem BioAssay)
